Laboratory results taken from PubChem BioAssay AID1159580 (chemical genetic matrix, 2015).
The whole screen tested about 5,500 compounds, of which about 2,000 (36%) were called active. Inconclusive results (about 18%) are left out. Cut-off read from the data, not from the text of the source: active = normalized growth mostly below about 0.91 (no sharp cut-off); inconclusive = no clear call, values can overlap the other calls; inactive = mostly above about 0.92. This is one part of the list.

Experiment: chemical genetic growth profiling, strain panel (AID 1159580);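 note: tested at 20 µM; growth read once vehicle control cultures reached saturation at 30 °C; 1 = growth at the plate median or of vehicle wells; lower values mean less growth of the strain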
Conditions: growth OD
[1] = S. cerevisiae deletion strains, locus YDL101C, strain DUN1, active compounds read low
[2] = S. cerevisiae deletion strains, locus YHR030C, strain SLT2, active compounds read low
[3] = S. cerevisiae deletion strains, locus YAL013W, strain DEP1, active compounds read low
[4] = S. cerevisiae deletion strains, locus YBR229C, strain ROT2, active compounds read low
[5] = S. cerevisiae deletion strains, locus YDL134C, strain PPH21, active compounds read low
[6] = S. cerevisiae deletion strains, locus YDR150W, strain NUM1, active compounds read low
[7] = S. cerevisiae deletion strains, locus YEL061C, strain CIN8, active compounds read low
[8] = S. cerevisiae deletion strains, locus YGR078C, strain PAC10, active compounds read low
[9] = S. cerevisiae deletion strains, locus YHR087W, strain rtc3, active compounds read low
[10] = S. cerevisiae deletion strains, locus YJR043C, strain POL32, active compounds read low
[11] = S. cerevisiae deletion strains, locus YJR075W, strain HOC1, active compounds read low
[12] = S. cerevisiae deletion strains, locus YLR039C, strain RIC1, active compounds read low
[13] = S. cerevisiae deletion strains, locus YLR058C, strain SHM2 (second series), active compounds read low
[14] = S. cerevisiae deletion strains, locus YLR085C, strain ARP6, active compounds read low
[15] = S. cerevisiae deletion strains, locus YLR262C, strain YPT6, active compounds read low
[16] = S. cerevisiae deletion strains, locus YML094W, strain GIM5, active compounds read low
[17] = S. cerevisiae deletion strains, locus YMR219W, strain ESC1, active compounds read low
[18] = S. cerevisiae deletion strains, locus YMR263W, strain SAP30, active compounds read low
[19] = S. cerevisiae deletion strains, locus YMR307W, strain GAS1, active compounds read low
[20] = S. cerevisiae deletion strains, locus YNL153C, strain GIM3, active compounds read low
[21] = S. cerevisiae deletion strains, locus YNL298W, strain CLA4 (second series), active compounds read low
[22] = S. cerevisiae deletion strains, locus YNL322C, strain KRE1, active compounds read low
[23] = S. cerevisiae deletion strains, locus YNR030W, strain Alg12, active compounds read low
[24] = S. cerevisiae deletion strains, locus YPL055C, strain LGE1, active compounds read low
[25] = S. cerevisiae deletion strains, locus YPL241C, strain CIN2, active compounds read low
[26] = S. cerevisiae deletion strains, locus YPR135W, strain CTF4, active compounds read low

Measured: normalized growth

Cc1cc(-c2onc(C)c2C(=O)Sc2ccccc2)no1
inactive: S. cerevisiae deletion strains, locus YAR019C, strain CDC15, active compounds read low 0.941 | S. cerevisiae deletion strains, locus YBL105C, strain PKC1, active compounds read low 0.963 | S. cerevisiae deletion strains, locus YBR135W, strain CKS1, active compounds read low 0.939 | S. cerevisiae deletion strains, locus YBR136W, strain MEC1, active compounds read low 0.961 | S. cerevisiae deletion strains, locus YBR160W, strain CDC28, active compounds read low 0.954 | S. cerevisiae deletion strains, locus YDL017W, strain CDC7, active compounds read low 0.957 | S. cerevisiae deletion strains, locus YDL028C, strain MPS1, active compounds read low 0.958 | [1] 0.959 | S. cerevisiae deletion strains, locus YDL108W, strain KIN28, active compounds read low 0.962 | S. cerevisiae deletion strains, locus YDL132W, strain cdc53, active compounds read low 0.926 | S. cerevisiae deletion strains, locus YDL214C, strain PRR2, active compounds read low 0.826 | S. cerevisiae deletion strains, locus YDR052C, strain DBF4, active compounds read low 0.971 | S. cerevisiae deletion strains, locus YDR054C, strain cdc34, active compounds read low 0.918 | S. cerevisiae deletion strains, locus YDR226W, strain ADK1, active compounds read low 0.954 | S. cerevisiae deletion strains, locus YDR477W, strain SNF1, active compounds read low 0.811 | S. cerevisiae deletion strains, locus YER123W, strain YCK3, active compounds read low 0.736 | S. cerevisiae deletion strains, locus YER133W, strain GLC7, active compounds read low 0.823 | S. cerevisiae deletion strains, locus YFL009W, strain cdc4, active compounds read low 0.921 | S. cerevisiae deletion strains, locus YFL029C, strain CAK1, active compounds read low 0.921 | S. cerevisiae deletion strains, locus YFR003C, strain YPI1, active compounds read low 0.958 | S. cerevisiae deletion strains, locus YFR019W, strain FAB1, active compounds read low 0.909 | S. cerevisiae deletion strains, locus YFR028C, strain CDC14, active compounds read low 0.96 | S. cerevisiae deletion strains, locus YGR040W, strain KSS1, active compounds read low 0.852 | S. cerevisiae deletion strains, locus YGR052W, strain FMP48, active compounds read low 0.81 | S. cerevisiae deletion strains, locus YGR092W, strain DBF2, active compounds read low 0.705 | S. cerevisiae deletion strains, locus YHR079C, strain IRE1, active compounds read low 0.704 | S. cerevisiae deletion strains, locus YHR082C, strain KSP1, active compounds read low 0.901 | S. cerevisiae deletion strains, locus YHR205W, strain SCH9, active compounds read low 0.657 | S. cerevisiae deletion strains, locus YIL147C, strain SLN1, active compounds read low 0.958 | S. cerevisiae deletion strains, locus YJL095W, strain BCK1, active compounds read low 0.704 | S. cerevisiae deletion strains, locus YJL128C, strain PBS2, active compounds read low 0.888 | S. cerevisiae deletion strains, locus YJL157C, strain FAR1, active compounds read low 0.819 | S. cerevisiae deletion strains, locus YJR016C, strain ILV3, active compounds read low 0.944 | S. cerevisiae deletion strains, locus YJR066W, strain TOR1 (second series), active compounds read low 0.708 | S. cerevisiae deletion strains, locus YJR066W, strain TOR1, active compounds read low 0.892 | S. cerevisiae deletion strains, locus YKL048C, strain ELM1, active compounds read low 0.942 | S. cerevisiae deletion strains, locus YKL067W, strain YNK1, active compounds read low 0.824 | S. cerevisiae deletion strains, locus YKL101W, strain HSL1, active compounds read low 0.881 | S. cerevisiae deletion strains, locus YKL193C, strain SDS22, active compounds read low 0.942 | S. cerevisiae deletion strains, locus YKL203C, strain TOR2, active compounds read low 0.885 | S. cerevisiae deletion strains, locus YLR133W, strain CKI1, active compounds read low 0.867 | S. cerevisiae deletion strains, locus YLR403W, strain SFP1, active compounds read low 0.794 | S. cerevisiae deletion strains, locus YML070W, strain DAK1, active compounds read low 0.829 | S. cerevisiae deletion strains, locus YMR001C, strain CDC5, active compounds read low 0.935 | S. cerevisiae deletion strains, locus YMR205C, strain PFK2 (second series), active compounds read low 0.87 | S. cerevisiae deletion strains, locus YMR277W, strain FCP1, active compounds read low 0.925 | S. cerevisiae deletion strains, locus YNL006W, strain LST8, active compounds read low 0.962 | S. cerevisiae deletion strains, locus YNL020C, strain ARK1, active compounds read low 0.846 | S. cerevisiae deletion strains, locus YNL161W, strain CBK1, active compounds read low 0.947 | S. cerevisiae deletion strains, locus YNL183C, strain NPR1, active compounds read low 0.68 | S. cerevisiae deletion strains, locus YNL207W, strain RIO2, active compounds read low 0.947 | S. cerevisiae deletion strains, locus YNL222W, strain SSU72, active compounds read low 0.943 | S. cerevisiae deletion strains, locus YNL307C, strain MCK1 (second series), active compounds read low 0.802 | S. cerevisiae deletion strains, locus YOL078W, strain AVO1, active compounds read low 0.918 | S. cerevisiae deletion strains, locus YOL136C, strain PFK27, active compounds read low 0.843 | S. cerevisiae deletion strains, locus YOR061W, strain CKA2, active compounds read low 0.859 | S. cerevisiae deletion strains, locus YOR119C, strain RIO1, active compounds read low 0.836 | S. cerevisiae deletion strains, locus YOR231W, strain MKK1, active compounds read low 0.75 | S. cerevisiae deletion strains, locus YOR329C, strain SCD5, active compounds read low 0.95 | S. cerevisiae deletion strains, locus YPL031C, strain PHO85, active compounds read low 0.783 | S. cerevisiae deletion strains, locus YPL153C, strain RAD53, active compounds read low 0.756 | S. cerevisiae deletion strains, locus YPL204W, strain HRR25, active compounds read low 0.805 | S. cerevisiae deletion strains, locus YPL209C, strain IPL1, active compounds read low 0.944 | S. cerevisiae deletion strains, locus YPR025C, strain CCL1, active compounds read low 0.956 | S. cerevisiae deletion strains, locus YPR106W, strain ISR1, active compounds read low 0.973 | S. cerevisiae deletion strains, locus YPR111W, strain DBF20, active compounds read low 0.97 | S. cerevisiae deletion strains, strain NNK1, active compounds read low 0.953 | S. cerevisiae deletion strains, strain TSCII, active compounds read low 0.93
active: [2] 0.743 | S. cerevisiae deletion strains, locus YLR113W, strain HOG1, active compounds read low 0.453 | S. cerevisiae deletion strains, locus YPL256C, strain CLN2, active compounds read low 0.695

CSc1cc(C(F)(F)F)cc(SC)c1SC
inactive: [3] 0.993 | [4] 0.975 | [1] 0.992 | [6] 1.01 | [7] 0.987 | [8] 0.981 | [9] 0.953 | S. cerevisiae deletion strains, locus YJL187C, strain SWE1, active compounds read low 0.986 | [10] 0.988 | [11] 0.945 | S. cerevisiae deletion strains, locus YKL190W, strain CNB1, active compounds read low 0.967 | [13] 0.974 | [14] 0.958 | [16] 1.01 | [17] 0.978 | [18] 0.997 | [20] 1 | [21] 0.975 | [22] 0.969 | [23] 0.974 | [24] 0.866 | [25] 0.986 | [26] 0.909 | S. cerevisiae strains, strain wild type, active compounds read low 0.925
active: [5] 0.909 | [2] 0.678 | [12] 0.785 | [15] 0.809 | [19] 0.373

O=C(Nc1ccc(Cl)cc1)N1CCN(c2ncccc2C(F)(F)F)CC1
inactive: [3] 0.996 | [4] 0.979 | [1] 0.956 | [5] 0.955 | [6] 0.978 | [7] 0.976 | [8] 0.939 | [2] 0.713 | [9] 0.939 | [10] 0.97 | [11] 0.908 | [12] 1.04 | [13] 0.968 | [14] 0.944 | [15] 0.978 | [16] 0.957 | [17] 0.976 | [18] 0.969 | [19] 0.805 | [20] 0.946 | [21] 0.893 | [22] 0.988 | [23] 0.956 | S. cerevisiae deletion strains, locus YOL006C, strain TOP1, active compounds read low 0.782 | [24] 0.943 | [25] 0.92 | [26] 1.04

COc1ccccc1N1CCN(CCN(C(=O)C2CCCCC2)c2ccccn2)CC1
inactive: S. cerevisiae deletion strains, locus YAL040C, strain CLN3, active compounds read low 0.99 | S. cerevisiae deletion strains, locus YCL061C, strain MRC1 (second series), active compounds read low 1.01 | S. cerevisiae deletion strains, locus YDR363W, strain ESC2, active compounds read low 1.01 | S. cerevisiae deletion strains, locus YER002W, strain NOP16, active compounds read low 1.01 | [11] 1.01 | [18] 0.997 | [19] 0.993 | S. cerevisiae deletion strains, locus YNL128W, strain TEP1, active compounds read low 1.01 | [20] 1.01 | S. cerevisiae deletion strains, locus YNL175C, strain NOP13, active compounds read low 0.999 | S. cerevisiae deletion strains, locus YNL197C, strain WHI3, active compounds read low 1 | S. cerevisiae deletion strains, locus YNL224C, strain SQS1, active compounds read low 1 | S. cerevisiae deletion strains, locus YOR083W, strain WHI5 (second series), active compounds read low 1.05 | [25] 1.01
